{
  "source": "the supplement of paper PMC8728848",
  "assay_in_all_cases": "glycan array binding signal (z-score within array); higher = stronger binding",
  "settings_in_all_cases": "glycan notation: IUPAC condensed, linker removed",
  "key": {"Fuc(a1-2)Gal": {"biological_target": "Fuc(a1-2)Gal", "outline": "(§1)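 Glycan array data came from 3228 arrays in the Consortium for Functional Glycomics database, and only arrays with an available protein sequence were kept. Glycan names were put into IUPAC-condensed notation, and columns mapping to the same glycan were averaged. The binding signal is a within-array Z-score, averaged across arrays of one protein sequence run at different concentrations or buffers and across linkers. A negative Z-score can be read as non-binding.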"}, "[1]": {"biological_target": "Fuc(a1-2)[Gal(a1-3)]Gal(b1-4)GlcNAc", "outline": "as §1"}, "[2]": {"biological_target": "Fuc(a1-2)[Gal(a1-3)]Gal(b1-4)[Fuc(a1-3)]GlcNAc", "outline": "as §1"}, "Gal(a1-4)Gal(b1-4)GalNAc": {"biological_target": "Gal(a1-4)Gal(b1-4)GalNAc", "outline": "as §1"}, "Gal(b1-2)Gal": {"biological_target": "Gal(b1-2)Gal", "outline": "as §1"}, "[3]": {"biological_target": "Gal(b1-3)GalNAc(b1-3)Gal(a1-4)Gal(b1-4)Glc", "outline": "as §1"}, "Gal(b1-4)Glc6S": {"biological_target": "Gal(b1-4)Glc6S", "outline": "as §1"}, "[4]": {"biological_target": "GlcNAc(a1-3)Gal(b1-4)GlcNAc", "outline": "as §1"}, "[5]": {"biological_target": "GlcNAc(b1-2)Gal(b1-3)GlcNAc", "outline": "as §1"}, "[6]": {"biological_target": "GlcNAc(b1-3)[GlcNAc(b1-6)]GlcNAc", "outline": "as §1"}, "[7]": {"biological_target": "GlcNAc(b1-4)Gal(b1-4)GlcNAc", "outline": "as §1"}, "[8]": {"biological_target": "GlcNAc(b1-4)GlcNAc(b1-4)GlcNAc(b1-4)GlcNAc(b1-4)GlcNAc", "outline": "as §1"}, "[9]": {"biological_target": "Man(a1-3)[Man(a1-6)]Man(a1-6)[Man(a1-3)]Man(b1-4)GlcNAc(b1-4)GlcNAc", "outline": "as §1"}, "[10]": {"biological_target": "Neu5Ac(a2-3)Gal(b1-3)GalNAc(b1-3)Gal(a1-4)Gal(b1-4)Glc", "outline": "as §1"}, "[11]": {"biological_target": "Neu5Ac(a2-3)Gal(b1-3)GlcNAc", "outline": "as §1"}, "[12]": {"biological_target": "Neu5Ac(a2-3)Gal6S(b1-4)[Fuc(a1-3)]GlcNAc", "outline": "as §1"}, "Neu5Ac(a2-6)GalNAc": {"biological_target": "Neu5Ac(a2-6)GalNAc", "outline": "as §1"}, "[13]": {"biological_target": "Neu5Gc(a2-3)Gal(b1-3)[Fuc(a1-4)]GlcNAc", "outline": "as §1"}},
  "note": "The sample as a whole holds a higher share of the strongest signals than the screen did.",
  "data": [
    {"binder": "CVNH3T (Magnaporthe grisea) (protein) GSHIGPYGNYAGNFSGSSRDICLDGARLRAECRRGDGGYSTSVIDLNRYLSNDNGHFRWVSGGGGGGGTATVTVQQGDTLRDIGRRFDCDFHEIARRNNIQNEDLIYPGQVLQVPTKGGSGGGAGNFWDSARDVRLVDGGKVLEAELRYSGGWNRSRIYLDEHIGNRNGELIHC", "values": [
      {"measurement": "glycan array binding signal (z-score)", "setting": "Fuc(a1-2)Gal", "value": -0.223},
      {"measurement": "glycan array binding signal (z-score)", "setting": "[1]", "value": -0.23},
      {"measurement": "glycan array binding signal (z-score)", "setting": "[2]", "value": -0.226},
      {"measurement": "glycan array binding signal (z-score)", "setting": "Gal(a1-4)Gal(b1-4)GalNAc", "value": 5.47},
      {"measurement": "glycan array binding signal (z-score)", "setting": "Gal(b1-2)Gal", "value": -0.185},
      {"measurement": "glycan array binding signal (z-score)", "setting": "[3]", "value": 6.38},
      {"measurement": "glycan array binding signal (z-score)", "setting": "Gal(b1-4)Glc6S", "value": -0.229},
      {"measurement": "glycan array binding signal (z-score)", "setting": "[4]", "value": -0.239},
      {"measurement": "glycan array binding signal (z-score)", "setting": "[5]", "value": -0.233},
      {"measurement": "glycan array binding signal (z-score)", "setting": "[6]", "value": -0.222},
      {"measurement": "glycan array binding signal (z-score)", "setting": "[7]", "value": -0.22},
      {"measurement": "glycan array binding signal (z-score)", "setting": "[8]", "value": 5.39},
      {"measurement": "glycan array binding signal (z-score)", "setting": "[9]", "value": -0.23},
      {"measurement": "glycan array binding signal (z-score)", "setting": "[10]", "value": 6.23},
      {"measurement": "glycan array binding signal (z-score)", "setting": "[11]", "value": -0.152},
      {"measurement": "glycan array binding signal (z-score)", "setting": "[12]", "value": -0.226},
      {"measurement": "glycan array binding signal (z-score)", "setting": "Neu5Ac(a2-6)GalNAc", "value": -0.209},
      {"measurement": "glycan array binding signal (z-score)", "setting": "[13]", "value": -0.175}
    ]}
  ]
}
